This note sets out measurements from ChEMBL document CHEMBL1157539, “Thousands of chemical starting points for antimalarial lead identification” (Nature, 2010).

Common to all, as to assay type: functional
The test system of experiment [1] is Plasmodium falciparum. The experiment is described as follows: GSK_TCMDC: Inhibition of Plasmodium falciparum 3D7 in whole red blood cells, using parasite LDH activity as an index of growth. Test compounds present at 2uM.
In experiment [2] the test system is Plasmodium falciparum. The experiment is described as follows: GSK_TCMDC: Inhibition of Plasmodium falciparum Dd2 in whole red blood cells, using parasite LDH activity as an index of growth. Test compounds present at 2uM.
The subject of experiment [3] is HepG2. The experiment is described as follows: GSK_TCMDC: Percent inhibition of human HepG2 cell line. Test compounds present at 10uM.

One may read the Inhibition as the drop in the measured response relative to a control, in per cent.

With `Cl.ON=C1c2cc(OCCN3CCCCC3)c(Cl)cc2-c2cc(Cl)c(OCCN3CCCCC3)cc21`, the Inhibition in experiment [1] came out at 97%; in experiment [2], 98%; in experiment [3], 99%.
On the same counts, the results for `O=C(O)C(F)(F)F.OC1CCCN(Cc2ccc(-c3ccc(-c4nc5cc(F)ccc5[nH]4)s3)cc2)C1` (centres undefined) are 100%, 99% and 40%.
With `CC(C)NCc1ccc(-c2cccc(-c3nc4cc(F)ccc4[nH]3)c2)cc1.O=C(O)C(F)(F)F`, the Inhibition in experiment [1] came out at 100%; in experiment [2], 96%; in experiment [3], 14%.
On the same counts, the results for `Cc1ccc(Nc2nc(C)cc(NC3CCN(C)CC3)n2)cc1` are 100%, 21% and 14%.
For `O=C(Nc1cccc(C(F)(F)F)c1)c1cccc(S(=O)(=O)NCC2CCCN(Cc3ccccc3)C2)c1.O=C(O)C(F)(F)F` (centres undefined), in that order: 94%, 3% and 17%.
On the same counts, the results for `Cl.N[C@@H](CCNCc1ccc(-c2cccnc2)cc1)Cc1ccc(F)c(F)c1` are 98%, 57% and 45%.
On to `CCN(CC)CCON=Cc1cc(C)c2[nH]c3ccc(OCc4ccccc4)cc3c2c1C`, for which the Inhibition is 98% in experiment [1], 29% in experiment [2] and 29% in experiment [3].
For `Cc1[nH]c(C)c([N+](=O)[O-])c(=O)c1-c1ccc(Oc2ccc(OC(F)(F)F)cc2)cc1`, the Inhibition amounted to 97% in experiment [1], 97% in experiment [2] and 0% in experiment [3].
On to `COc1cc(Nc2nccn3c(-c4ccsc4)cnc23)cc(OC)c1OC`, for which the Inhibition in experiment [1] turned out to be 93%; in experiment [2] it was 78%; in experiment [3], 26%.
For `Cc1ccc(CNC(=O)c2ccc(CN3CCCN(Cc4ccsc4)CC3)cc2)cc1.O=C(O)C(F)(F)F`, in that order: 93%, 0% and 16%.
For `Cc1cc(=O)c(-c2ccc(Oc3ccc(C(F)(F)F)cc3)cc2)c(C)n1O`, in that order: 94%, 78% and 18%.
On the same counts, the results for `Nc1nc(N)c2c(ccc3c2ccn3CCCC(F)(F)F)n1` are 97%, 34% and 66%.
Take `O=[N+]([O-])c1c(O)nc2c(c1O)CCC2`: the Inhibition in experiment [1] amounted to 97%; in experiment [2], 1%; in experiment [3], 9%.
On the same counts, the results for `COc1ccc2ncc(F)c(CCN3CC[C@H](NCc4cc(C#N)c5c(c4)OCCO5)[C@H](O)C3)c2c1` are 96%, 47% and 51%.
For `O=C(Nc1ccc(S(=O)(=O)N2CCCCCC2)cc1)c1cc(-c2ccccc2O)n[nH]1`, in that order: 100%, 76% and 16%.
For `CC(C)(C(=O)Nc1ccc(C2CCC(NCC3CC3)CC2)c(Cl)c1)c1ccc(C(F)(F)F)cc1` (centres undefined), in that order: 97%, 18% and 64%.
`CCC(CC)(Cc1ccccc1)NC(=O)[C@H](CC(C)C)Nc1ccc(C#N)c2ccccc12.O=C(O)C(F)(F)F`: the Inhibition in experiment [1] is listed as 90%; in experiment [2], 73%; in experiment [3] it was 57%.
On the same counts, the results for `COc1ccccc1-c1cccc(Nc2c(Nc3ccc(Cl)cc3)c(=O)c2=O)c1` are 81%, 47% and 20%.
On the same counts, the results for `CCCCCNC(=N)c1ccc(OCCCCCOc2ccc(C(=N)NCCCCC)cc2)cc1.Cl` are 99%, 98% and 3%.
For `Cc1cc(CN2CCC(N3CC(c4ccccc4)(c4ccccc4)OCC3=O)C2)ccc1O.O=C(O)C(F)(F)F` (centres undefined), in that order: 89%, 52% and 3%.
`CCc1cccc(NC(=O)c2ccc(CN3CCCN(CC4CCCCC4)CC3)cc2)c1.O=C(O)C(F)(F)F`: the Inhibition in experiment [1] amounted to 84%; in experiment [2], 36%; in experiment [3], 44%.
For `Cc1cc(N/N=C/c2cccc([N+](=O)[O-])c2)c2ccc(C(F)(F)F)cc2n1`, in that order: 100%, 51% and 2%.
On the same counts, the results for `O=C(Nc1ccc(-c2cccc(-c3nc4ccccc4[nH]3)c2)cc1)NC1CC1c1ccccc1` (centres undefined) are 84%, 6% and 63%.
On the same counts, the results for `CN1CCC[C@H]1COc1ccc(CN2CC[C@H](NC(=O)c3ccc(Cl)c(Cl)c3)C2)cc1Br.O=C(O)C(F)(F)F` are 100%, 20% and 81%.
Take `COc1ccc(-c2ccc(NC(=O)c3ccc(F)cc3)cc2)cc1CNC(C)C.O=C(O)C(F)(F)F`: the Inhibition in experiment [1] came to 97%; in experiment [2], 28%; in experiment [3], 24%.
On the same counts, the results for `Br.CCC(ON1C(N)=NC(N)=NC1(C)C)c1ccc(Cl)cc1` (centres undefined) are 91%, 90% and 68%.
For `Nc1c(Cl)cc(C(O)CNCCCCCOCCCc2ccc3ncccc3c2)cc1Cl.O=C(O)/C=C/C(=O)O` (centres undefined), in that order: 96%, 77% and 24%.
For `CCCCCCCCOc1ccc(N2C(N)=NC(N)=NC2(C)C)cc1.Cl`, in that order: 100%, 0% and 31%.
